RmlCD inh 1536 – inhibitors of Mycobacterium tuberculosis RmlC and RmlD coupled enzymes; RmlC+RmlD coupled enzyme assay, percent inhibition; primary screen in compound mixtures; inhibition, % at 3.6 µM; 0.03% of 160,000 active; in the data active = inhibition mostly above about 34%, no sharp cut-off
Target sequence (P9WH09 whole entry, looked up): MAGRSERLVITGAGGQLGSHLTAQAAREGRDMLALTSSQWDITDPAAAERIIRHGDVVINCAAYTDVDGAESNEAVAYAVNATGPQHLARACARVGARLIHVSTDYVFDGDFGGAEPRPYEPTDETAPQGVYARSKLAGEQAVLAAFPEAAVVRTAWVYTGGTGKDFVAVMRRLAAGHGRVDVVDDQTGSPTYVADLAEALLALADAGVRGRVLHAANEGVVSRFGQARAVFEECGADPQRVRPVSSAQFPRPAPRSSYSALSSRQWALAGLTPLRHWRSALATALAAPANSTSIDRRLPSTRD
Target sequence (P9WH11 whole entry, looked up): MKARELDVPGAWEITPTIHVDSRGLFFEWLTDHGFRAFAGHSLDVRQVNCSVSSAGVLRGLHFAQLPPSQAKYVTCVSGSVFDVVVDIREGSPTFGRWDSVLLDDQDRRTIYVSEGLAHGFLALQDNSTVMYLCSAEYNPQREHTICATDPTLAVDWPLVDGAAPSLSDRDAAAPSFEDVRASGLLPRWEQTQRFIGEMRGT
RecA intein inh – Mtb RecA intein splicing inhibition; cell-free RecA intein splicing, fluorescence; P9WHJ3; 0.75% of 290,000 active; AID 2221; inhibition, % (concentration not given with the values); in the data active = inhibition above about 30%;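 also: 0% = vehicle wells and 100% = reference inhibitor control wells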
GFP chromophore – counter-screen: blocks GFP chromophore formation; AID 434968; cell-free GFP chromophore formation, fluorescence; 83% of 2,100 active; shares compounds with RecA intein inh; EC50, µM; call rule not given here
* hit, by the source's call; . = no result given. In the library only some 0.77% were active in any assay of this set; here they are far more common.

SMILES | RmlCD inh 1536 | RecA intein inh | GFP chromophore
COC(=O)COc1c(Cl)cc(C(c2c(C)[nH][nH]c2=O)c2c(C)[nH][nH]c2=O)cc1OC | . | 96* | 0.58*
COc1ccc(-c2c[nH]c(=O)[nH]c2=O)cc1OC | -7 | -7 | .
Cc1cccc(-n2c(-c3csc(C)c3)n[nH]c2=S)c1 | 9 | 2 | .
COc1ccc(C2=NN(C(=O)/C=C/c3ccccc3)C(c3ccccc3)C2)c(OC(C)=O)c1 (stereo not given) | -2 | 36* | >38
Cn1nnnc1CCOCCc1nnnn1C | 2 | 1 | .
Cc1ccc(NC(=O)CSCC(=O)Nc2ncc3c(n2)CC(c2ccco2)CC3=O)cc1 (stereo not given) | -8 | 1 | .
COc1ccccc1NC(=O)Nc1cccc(C(=O)O)c1 | -2 | -1 | .
CCC1=Nc2cc(C(=O)NCCCN3CCOCC3)ccc2Sc2ccccc21 | . | -1 | .
COc1ccc(-c2cc(C3CCNCC3)[nH]n2)cc1 | . | 2 | .
COc1ccccc1-c1cc(C(F)(F)F)nc(S(C)(=O)=O)n1 | -5 | 50* | 31*
COc1ccccc1-c1cc(C(F)(F)F)nc(S(=O)(=O)CCCC(=O)Nc2cc(C)on2)n1 | 17 | 25 | .
Cc1nn(C(C)C(=O)NCc2ccco2)c(C)c1[N+](=O)[O-] (stereo not given) | -4 | 1 | .
Cc1ccc(OCC(=O)N(C)Cc2ccccc2)c([N+](=O)[O-])n1 | -5 | 1 | .
CCc1ccc(S(=O)(=O)/N=C2\C=C(NS(=O)(=O)c3ccccc3)C(=O)c3ccccc32)cc1 | . | 34* | 4*
O=C(Cc1ccc(Cl)cc1)NCCCn1ccnc1 | 8 | 4 | .
COc1ccc(N2CCN(C(=O)c3ccc(Oc4ccc(C(F)(F)F)cn4)cc3)CC2)cc1 | -11 | 31* | >38
Nc1nnc(SCC(=O)Nc2ccc(F)c(Cl)c2)n1-c1ccccc1 | . | 0 | .
CC1=C(C(=O)OC(C)(C)C)C(c2ccco2)C(C#N)=C(N)O1 (stereo not given) | 4 | -56 | .
COCc1c(C(=O)OCc2nc(N)nc(Nc3ccccc3C)n2)oc2ccccc12 | -3 | 2 | .
COc1ccc(NC(=O)C/C(C)=N/NC(=O)COc2ccc(OC)cc2)cc1 | . | 0 | .
COc1cc2c(cc1OC)C(c1cc(Br)c(OC)c(OC)c1)CC(=O)N2 (stereo not given) | . | -3 | .
O=C(NCc1ccco1)/C(=C/c1cccc(C(F)(F)F)c1)c1nc2ccccc2[nH]1 | -10 | 38* | >38
Cc1ccc(NC(=O)c2ccc3c(c2)[nH]c(=O)n3C(C)C)cc1 | -8 | -1 | .
COc1cccc(C2NC(c3cccc(OC)c3O)C(C)C(=O)C2C)c1O (stereo not given) | 5 | 1 | .
N#CC1=C(N)Oc2nc(-c3ccccc3)[nH]c2C1c1cccnc1 (stereo not given) | -4 | 78* | 23*
SMILES | RmlCD inh 1536 | RecA intein inh | GFP chromophore
O=C1c2ccccc2-n2c1nc1ccccc1c2=O | -1 | 71* | 1.3*
Cc1nnc(NC(=O)CS(=O)(=O)Cc2ccccc2)s1 | . | 1 | .
CCOC(=O)c1c(NC(=S)N2CCOCC2)sc2c1CCN(C(=O)OCC)C2 | 22 | 39* | 33*
CCN(CC)C(=O)CSc1nc(O)c(Cc2ccccc2)c(=O)n1-c1ccccc1C | 8 | -1 | .
O=C(Nc1nc(-c2ccccc2)cs1)c1ccccc1NS(=O)(=O)c1ccc(F)cc1 | 5 | 35* | 28*
Cc1sc2ncnc(Sc3nnnn3-c3ccccc3)c2c1C | 0 | 34* | 18*
O=C(CCl)N1CCN2C(=O)c3ccccc3C12c1ccc(Cl)cc1 (stereo not given) | 3 | 83* | 4.2*
CCOC(=O)C1=C(C)OC(N)=C(C#N)C1c1ccoc1 (stereo not given) | -6 | 1 | .
CN1CCN(S(=O)(=O)c2ccc(Sc3nnnn3-c3ccccc3)c([N+](=O)[O-])c2)CC1 | . | 15 | .
COc1cc(CCCN2C(=O)C(=O)NC[C@@H]2C(C)O)cc(OC)c1OC (stereo not given in full) | . | -2 | .
O=C(Nc1ccccc1)Nc1ccc(O)c2ccccc12 | . | 60* | 3*
CCC(CO)NC(=O)C1C=C2c3cccc4[nH]cc(c34)CC2N(C)C1 (stereo not given) | -13 | 21 | .
CC(C)(C)c1cn(-c2ccc(Cl)cc2)c(=S)[nH]1 | . | 6 | .
CC(=O)Nc1c2c(nn1-c1ccccc1C)CS(=O)(=O)C2 | . | -4 | .
N#CC1=C(N)N(c2ccccc2)C(c2ccccc2)C1(C#N)C#N (stereo not given) | 62 | 43* | 31*
CC(C)C(=O)NC(=S)Nc1ccccc1N1CCN(C(=O)c2ccc(Cl)cc2)CC1 | 5 | -2 | .
O=C(/C=C/c1cccc([N+](=O)[O-])c1)N1CCN(c2ccc(F)cc2)CC1 | -9 | 8 | .
CC1=NNC(=O)C1CCC(=O)N/N=C/C(Br)=C/c1ccccc1 (stereo not given) | 10 | 5 | .
COC(=O)c1nn(-c2ccccc2)c(=O)cc1Sc1ccc(Cl)cc1 | -6 | -1 | .
Cn1c(Sc2ccc(Cl)cc2)c(C=O)c2ccccc21 | -5 | 19 | .
CC1=NN(c2ccc(Cl)c(C(=O)O)c2)C(=O)/C1=C\c1ccc(-c2ccc(C(=O)O)cc2)o1 | -5 | 36* | 0.81*
CC(=O)N(CCc1ccccc1C)Cc1cc2cc(C)ccc2[nH]c1=O | . | -1 | .
O=C(NC1CCCCC1)C(c1cccnc1)N(C(=O)CCl)c1ccc(F)cc1 (stereo not given) | -11 | 73* | 11*
Cc1c(/C=N/Nc2nc3ccccc3[nH]2)c2ccccc2n1C | -7 | 39* | 12*
COC(=O)CSc1nnc(C)c(=O)[nH]1 | . | 1 | .
SMILES | RmlCD inh 1536 | RecA intein inh | GFP chromophore
COc1ccc(N2C(=O)NC(=O)/C(=C/c3cccc(OC(=O)c4cccs4)c3)C2=O)cc1Cl | -5 | 10 | .
CCOc1cc(/C=C2/NC(=O)NC2=O)cc([N+](=O)[O-])c1O | 13 | 1 | .
O=C(NCC1CCCO1)c1ccccc1-c1nc(-c2ccccc2)no1 (stereo not given) | -1 | -1 | .
Nc1cccc(/C=C/C(=O)O)c1 | -1 | -1 | .
O=C1C(Cl)=C(Nc2ccccc2)C(=O)c2ccccc21 | -10 | 2 | .
CCCn1c(CC)nc([N+](=O)[O-])c1S(=O)(=O)c1ccccc1 | 8 | 46* | >38
O=C(CC1(c2ccc(Cl)cc2)C2CC3CC(C2)CC1C3)NCCO (stereo not given) | 0 | 2 | .
CCc1c(C)sc(NC(=O)CN2CCN(C(=O)c3ccco3)CC2)c1C(=O)OC | . | 6 | .
COCCNCC(=O)Nc1ccc(C)c(S(=O)(=O)N2CCCCC2)c1 | 6 | 4 | .
O=C(O)CCCN1C(=O)/C(=C\C(Cl)=C\c2ccccc2)SC1=S | . | 46* | >38
C/C(CC(=O)Nc1ccc(Cl)cn1)=N\NC(=O)Cc1cccs1 | 10 | 62* | 37*
O=S(=O)(c1ccc2c(c1)CCCN2)N1CCCC2CCCCC21 (stereo not given) | -8 | 9 | .
C/C(CC(=O)Nc1ccc(F)cc1)=N\NC(=O)COc1ccccc1 | 8 | 66* | 22*
O=C(c1ccc2c(c1)OCO2)[C@@H]1[C@@H]2C(=O)N(C3CCCCC3)C(=O)[C@@H]2C2c3ccccc3C=CN21 (stereo not given in full) | -10 | 4 | .
CCC(Cc1ccccc1)NCc1c(C(=O)O)c(C)n(Cc2ccccc2)c1C (stereo not given) | 6 | -1 | .
CCS(=O)(=O)c1ccc2oc(Nc3ccccc3Cl)nc2c1 | . | 3 | .
O=C(O)c1ccc(S(=O)(=O)/N=C2\C=C(Nc3ccccc3F)C(=O)c3ccccc32)cc1 | . | 94* | 0.17*
O=C(NC1CCCCC1)C(c1ccncc1)N(Cc1ccc(F)cc1)C(=O)c1ccccn1 (stereo not given) | . | -3 | .
O=C1c2c(O)cc(O)cc2O[C@H](c2ccc(O)c(O)c2)[C@H]1O | . | -8 | .

Source: PubChem BioAssay (several laboratories)
